{"source": "PubChem BioAssay (NCATS)", "note": "Results filed as inconclusive are left out. Entries that show only a call come without a potency. Unmarked numbers belong to inactive results. Activity calls are given as the source filed them. The call rests on the fitted dose curve; in most records, active means well fitted cell-killing curve with a large enough effect; inconclusive means small, poorly fitted or top-dose-only effect, or effect the other way; inactive means no such curve, though single readings can be large or run the other way. Potency means the concentration at half of the fitted maximal effect.", "data": [{"experiment": "Viability qHTS for spleen associated tyrosine kinase inhibitor (SYKi) naive MV4-11 cells (AID 1963823); further: nearly all actives have a fitted effect of over 40% in size", "conditions": "MV4-11 AML viability, CellTiter-Glo luminescence, 72 h; series mostly up to 45 µM", "summary_of_the_method": "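SYKi-naive MV4-11 AML cells, 500 per well, were exposed to library compounds for 72 hr at 37 C, 5% CO2. Viability was then read by CellTiter-Glo luminescence after 10 min at room temperature.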", "values": [{"smiles": "C=C1CC[C@H]2[C@@](C)(CCC(OC3OC(CO)C(O)C(O)C3O)[C@@]2(C)CO)C1C(=O)CC1=CCOC1=O", "note": "(stereo partly specified)", "Potency": "inactive"}, {"smiles": "CC1=CC(=O)C(C(C)C)=CC1=O", "Potency": "inactive"}, {"smiles": "O=C(O)c1ccc(N2C(=O)/C(=C/c3ccc(-c4ccc([N+](=O)[O-])cc4)o3)C=C2c2ccccc2)cc1", "Potency": "inactive"}, {"smiles": "Cc1ccc(-c2ncccn2)c(C(=O)N2C[C@H](COc3ccc(F)cn3)CC[C@H]2C)c1", "Potency": "inactive"}, {"smiles": "C[C@H]1[C@H](C)CC[C@]2(C(=O)O[C@@H]3O[C@H](CO)[C@@H](O)[C@H](O)[C@H]3O)CC[C@]3(C(=O)O)C(=CCC4[C@@]5(C)CC[C@H](O[C@@H]6O[C@H](CO)[C@@H](O)[C@H](O)[C@H]6O)C(C)(C)C5CC[C@]43C)[C@H]12", "note": "(stereo partly specified)", "viability (% of control)": "69.7% [at 9.25 µM]"}, {"smiles": "CCN(CC)c1ccc2c(O)c(C=Nc3ccc(CC(=O)O)c(-c4c5c(nc6ccccc46)CCC(C(=O)NN)C5)c3)c(=O)oc2c1", "note": "(stereo unspecified)", "Potency": "2.59 µM (active)"}, {"smiles": "CCOc1cc(C(C)(C)C)ccc1C1=NC(C)(c2ccc(Cl)cc2)C(C)(c2ccc(Cl)cc2)N1C(=O)N1CCN(CCCS(C)(=O)=O)CC1", "note": "(stereo unspecified)", "Potency": "10.3 µM (active)"}, {"smiles": "CC(c1ncncc1F)C(O)(Cn1cncn1)c1ccc(F)cc1F", "note": "(stereo unspecified)", "Potency": "inactive"}, {"smiles": "CCC(CC)n1ccc2c(C(=O)NCc3c(C)cc(C)[nH]c3=O)cc(C#N)cc21", "Potency": "inactive"}, {"smiles": "CC(C)(C)NC(=O)[C@H]1CC[C@H]2[C@@H]3CC[C@H]4NC(=O)CC[C@]4(C)[C@H]3CC[C@]12C", "Potency": "inactive"}, {"smiles": "CC(C)C1(O)NC(=O)C(CC2(O)c3ccccc3N3C(=O)C(C)(C)NC32)n2c1nc1ccccc1c2=O", "note": "(stereo unspecified)", "Potency": "inactive"}]}]}
